The list is not random: actives were taken first. Their share in the collection is about 19%.
DT40 TDP1 no CPT – qHTS for Inhibitors of human tyrosyl-DNA phosphodiesterase 1 (TDP1): qHTS in cells in absence of CPT | DT40 Tdp1-/- hTDP1 cells, no CPT, ATP luminescence, 48 h | Potency, µM (highest dose often 46.2 µM), most hits filed as inhibitors | hit rate 15% among 420,000 | AID 686978, 2013; also: nearly all actives have a fitted effect of over 55% in size
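Chicken DT40 Tdp1-/- cells complemented with human TDP1, screened without camptothecin (DMSO vehicle only), 400 cells/well. Compounds pin-transferred, cells incubated at 37 °C for at least 48 hr. Growth read as ATP-dependent luminescence (CellTiter-Glo, 30 min at RT).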
DT40 TDP1 CPT – qHTS for Inhibitors of human tyrosyl-DNA phosphodiesterase 1 (TDP1): qHTS in cells in presence of CPT; hit rate 12% among 420,000; Potency, µM (doses to about 46.2 µM), actives largely listed as inhibitors; chicken DT40 Tdp1-/-;hTDP1 cells + 20 nM CPT, ATP luminescence, 48 h; also: nearly all actives have a fitted effect of over 55% in size
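Chicken DT40 Tdp1-/- cells complemented with human TDP1, 400 cells/well, exposed to compounds plus 20 nM camptothecin for at least 48 h at 37 C; viability read as ATP content by CellTiter-Glo luminescence.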
HT1080-NT tox – qHTS for induction of synthetic lethality in tumor cells producing 2HG: qHTS for the HT-1080-NT fibrosarcoma cell line; HT-1080-NT fibrosarcoma viability, CellTiter-Glo ATP luminescence, 48 h; Potency, µM (doses to about 46.1 µM), hits mostly cytotoxic; hit rate 1.6% among 360,000; AID 686970, 2013;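 also: NT is the 2HG producing partner of a matched IDH1 knockdown line; nearly all actives have a fitted effect of over 55% in size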
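Compounds were tested in concentration-response format on HT-1080-NT cells for 48 hours at 37 degrees C. Cell viability came from CellTiter-Glo luminescence; curves were classified by r2, response magnitude and activity.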
IL1B secr inh – qHTS for Inhibitors of Inflammasome Signaling: IL-1-beta AlphaLISA Primary Screen; AID 743279, 2014; hit rate 4.7% among 360,000; THP-1 LPS/ATP IL-1B secretion, AlphaLISA, 16 h; hits give low values; activity change, % at 57.5 µM; in the data active = activity change below about -50%; inconclusive = mostly about -30% to -49%
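Secreted IL-1B measured by AlphaLISA bead assay after 16 h compound exposure of THP-1 cells; compounds (final up to 57.5 uM) added 1 h before LPS (250 ng/mL) and ATP (1.25 mM) stimulation; lower signal means less secretion.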
HT1080 IDH1KD tx – qHTS for induction of synthetic lethality in tumor cells producing 2HG: qHTS for the HT-1080-IDH1KD cell line; Potency, µM (highest dose often 46.1 µM), most hits filed as cytotoxic; AID 686971, 2013; HT-1080 IDH1 knockdown viability, ATP luminescence, 48 h; hit rate 2% among 360,000
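HT-1080-IDH1KD cells (IDH1 knocked down), 750/well in RPMI with 5% FBS, treated with compound 48 h at 37 degrees C. Viability by CellTiter-Glo luminescence, normalised to DMSO and no-cell wells; concentration-response curves classed.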
Each line names hits and unclear results; the compound was inactive in the other large screens. Unless noted, calls follow the shape of the dose curve; as a rule, active = well fitted curve in the direction sought with a large enough effect; inconclusive = small, poorly fitted or top-dose-only effect, or another doubt; inactive = no such curve, though single readings can be large; an effect the other way counts as inactive or inconclusive.

COc1cccc(N2CCN(C(=O)c3cc4c(=O)n(Cc5cccnc5)ccc4nc3C)CC2)c1	none (no result: HT1080-NT tox, IL1B secr inh, HT1080 IDH1KD tx)
O=C(COC(=O)c1cc(=O)[nH]c2ccccc12)c1cccs1	none
COc1c2c(cc3c1C(CC(O)C(C)C)N(C)CC3)OCO2 (configuration not stated)	none (no result: HT1080-NT tox, IL1B secr inh, HT1080 IDH1KD tx)
Cc1cccc(NC(=O)c2c(Br)sc3c2CCCC3)c1	DT40 TDP1 no CPT 23.1µM, DT40 TDP1 CPT inconclusive (no result: HT1080-NT tox, IL1B secr inh, HT1080 IDH1KD tx)
CC(C)c1ccc(NC(=O)C2(C)Cc3c(-c4ccc(C(N)=O)cc4)ccnc3O2)cc1 (configuration not stated)	DT40 TDP1 no CPT 16µM, DT40 TDP1 CPT 16µM
COc1ccc(OC)c(-c2cc(C3CCN(c4cc(Cl)nc(N)n4)CC3)[nH]n2)c1	DT40 TDP1 no CPT 21µM, DT40 TDP1 CPT 13µM, HT1080 IDH1KD tx inconclusive
Cc1[nH]nc(-c2ccc(OCc3cnn(-c4ccccc4)c3)cc2O)c1Oc1ccc(F)cc1	DT40 TDP1 no CPT inconclusive, DT40 TDP1 CPT inconclusive, HT1080-NT tox inconclusive, HT1080 IDH1KD tx inconclusive
Cc1sc2nc(CN(Cc3ccccc3)C(=O)NC3CCCCC3)[nH]c(=O)c2c1C	DT40 TDP1 no CPT 18.4µM, DT40 TDP1 CPT 20.6µM, HT1080-NT tox inconclusive, IL1B secr inh inconclusive, HT1080 IDH1KD tx inconclusive
Cc1ccccc1C(=O)NC1CC2CCCC(C1)N2C(=O)Nc1ccccc1 (configuration not stated)	none
CCNC(=O)c1c(NC(=O)COc2ccc(F)cc2)sc2c1CCCC2	none (no result: HT1080-NT tox, IL1B secr inh, HT1080 IDH1KD tx)
CCCOc1ccc2[nH]c(C(=O)N/N=C/c3cc(OC)c(OC)c(OC)c3)cc2c1	DT40 TDP1 no CPT 16µM, DT40 TDP1 CPT inconclusive
COc1ccc(S(=O)(=O)NNC(=O)Nc2ccc(F)cc2F)c(OC)c1	none
O=C(NNc1ccc(F)cc1F)C1CCC1	HT1080-NT tox inconclusive, HT1080 IDH1KD tx 4.6µM (no result: IL1B secr inh)
Fc1ccc(CNC(=S)Nc2ccc(Cl)cc2)cc1	DT40 TDP1 no CPT inconclusive, DT40 TDP1 CPT inconclusive, HT1080-NT tox inconclusive, HT1080 IDH1KD tx inconclusive
CN(C)S(=O)(=O)c1cccc(N=C2SCCN2Cc2ccccc2)c1	DT40 TDP1 no CPT 20.6µM, DT40 TDP1 CPT inconclusive
Cn1c(N=NC(=O)c2ccccc2)c(O)c2ccccc21	DT40 TDP1 no CPT 23µM, DT40 TDP1 CPT inconclusive
Cc1ccc(/C=N/Nc2ccc3ccccc3n2)o1	DT40 TDP1 no CPT 4.1µM, DT40 TDP1 CPT 2.3µM, IL1B secr inh -107
Cn1cnc(S(=O)(=O)N2CCC(C(=O)NCc3ccc(F)cc3)CC2)c1	none (no result: HT1080-NT tox, IL1B secr inh, HT1080 IDH1KD tx)
CCOc1ccc(NC(C)=O)cc1	DT40 TDP1 CPT inconclusive
COc1ccc(S(=O)(=O)N2CCc3ccccc32)cc1C(=O)NCCc1ccc(S(N)(=O)=O)cc1	none
COc1cc(/C=N/NC(=O)c2ccc3ccccc3c2)ccc1Oc1ccc([N+](=O)[O-])cn1	DT40 TDP1 no CPT inconclusive, DT40 TDP1 CPT inconclusive
CCC(C)NC(=S)N(Cc1cc2cc(C)ccc2n2nnnc12)CC(C)(C)NC(C)C (configuration not stated)	DT40 TDP1 no CPT 16µM, DT40 TDP1 CPT 16µM
CNc1nc(Nc2ccc([N+](=O)[O-])cc2)nc(OCC(F)(F)F)n1	none
COc1ccc(CNC(=O)Cn2c(=O)nc(-c3ccccc3F)c3cc(Cl)ccc32)cc1OC	none (no result: HT1080-NT tox, IL1B secr inh, HT1080 IDH1KD tx)
CN(C)c1ccc(NC(=O)C2CCCN(S(=O)(=O)c3ccccc3)C2)cc1 (configuration not stated)	DT40 TDP1 no CPT 23.1µM, DT40 TDP1 CPT 14.6µM
COc1ccc(NS(=O)(=O)c2cc(OC)ccc2OC)cc1	DT40 TDP1 no CPT inconclusive
CCOc1ccccc1NC(=O)CN1C=NS(=O)(=O)c2ccccc21	none (no result: HT1080-NT tox, IL1B secr inh, HT1080 IDH1KD tx)
CC(C)OC(=O)COc1cc(O)c2c(=O)cc(-c3ccccc3)oc2c1	none

High-throughput results: PubChem BioAssay, National Center for Advancing Translational Sciences (NCATS)
